Compound activity as filed in PubChem BioAssay.
Mtb betalactam = beta-lactam sensitization of Mtb H37Rv; M. tuberculosis H37Rv growth with meropenem, percent inhibition; inhibition, % at 25 µM; 330,000 tested, 0.27% active; AID 434955; call rule not given here;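 also: growth measured after seven days incubation then overnight dye step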
RecA intein inh = blocks M. tuberculosis RecA intein splicing | inhibition, % (test concentration not listed) | 290,000 tested, 0.75% active | P9WHJ3 | cell-free RecA intein splicing, fluorescence; in the data active = inhibition above about 30%; inconclusive = no clear call, values can overlap the other calls
GDH-TPI counter-1 = inhibits GDH-TPI coupling enzymes, artifact for Mtb FBA screen. GDH-TPI coupled enzyme counterscreen, NADH absorbance. inhibition, % at 4.8 µM. 360,000 tested, 1.2% active; in the data active = inhibition above about 30%
CCHFV vOTU inh = blocks the CCHF virus ovarian tumor domain protease. 370,000 tested, 0.55% active. CCHFV vOTU protease, Pep-AMC fluorescence. inhibition, % at 11.5 µM. AID 651958; in the data active = inhibition above about 30%
Mtb FBA inh = inhibits M. tuberculosis FBA enzyme. purified M. tuberculosis FBA, fluorescence read-out. inhibition, % at 1 µM. 360,000 tested, 2.3% active. AID 588726
Target sequence (P9WQA3 whole entry, looked up): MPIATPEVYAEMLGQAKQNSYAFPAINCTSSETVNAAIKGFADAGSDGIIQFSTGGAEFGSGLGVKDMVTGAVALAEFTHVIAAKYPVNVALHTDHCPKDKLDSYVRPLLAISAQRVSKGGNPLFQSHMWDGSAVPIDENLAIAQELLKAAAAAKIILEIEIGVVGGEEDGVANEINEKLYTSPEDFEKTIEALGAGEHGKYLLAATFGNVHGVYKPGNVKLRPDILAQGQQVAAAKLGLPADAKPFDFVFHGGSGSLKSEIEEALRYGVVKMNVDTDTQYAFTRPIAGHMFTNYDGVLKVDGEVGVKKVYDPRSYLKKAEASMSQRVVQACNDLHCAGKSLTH
Mtb FBA confirm = confirmation of M. tuberculosis fructose-bisphosphate aldolase inhibitors | shares compounds with Mtb FBA inh | purified M. tuberculosis FBA, fluorescence read-out | inhibition, % at 1 µM | 5,600 tested, 78% active
GDH-TPI counter-2 = inhibits GDH-TPI coupling enzymes, flagging Mtb FBA hits | shares compounds with Mtb FBA inh | 5,600 tested, 81% active | GDH-TPI coupled enzyme counterscreen, fluorescence | inhibition, % at 1 µM; in the data active = inhibition above about 10%
A number is an active result; – = inactive; ? = inconclusive; · = no result shown; + = active, no number. Only some compounds are listed: those with a hit (about 4.2% of all), similar ones and a draw of the others. Rule as the data show it, unless noted: active = inhibition above about 27%; inactive = the rest.

SMILES | Mtb betalactam | RecA intein inh | GDH-TPI counter-1 | CCHFV vOTU inh | Mtb FBA inh | Mtb FBA confirm | GDH-TPI counter-2
CN(Cc1ccccn1)C(=O)CC1C(=O)NCCN1Cc1cccc(Oc2ccccc2)c1 (stereo unspecified) | – | · | – | – | 32 | 165 | 122
CCN(C(=O)COC(=O)c1cc2ccccc2cc1OC)c1c(N)n(Cc2ccccc2)c(=O)[nH]c1=O | · | · | – | – | 38.8 | 101.9 | 69.8
NC(=O)c1ccc(NC(=O)C#Cc2ccccc2)cc1 | – | – | – | – | – | · | ·
CCOC(=O)CCc1c(C)nc2cc(-c3ccccc3OC)[nH]n2c1=O | – | – | – | – | 28 | 138 | 124
CCCc1cc(=O)oc2cc(C)cc(OCC(=O)NCCN3CCOCC3)c12 | – | – | – | – | 67 | – | –
CCOC(=O)[C@@]12CCCC3=C1N(CCC3)C(=O)[C@H]2CC(=O)NCCCN1CCCC1=O | · | · | · | – | · | · | ·
CCN1CCCC1CNC(=O)c1cc2c(OC)cccc2[nH]1 (stereo unspecified) | – | – | – | – | 30.3 | 61.1 | 34.0
CCc1ccc(-c2cc(C(=O)NCc3ccccn3)c3ccccc3n2)cc1 | – | – | – | – | 29.1 | 88.4 | 64.5
Cc1ccc(-n2c(C)cc(/C=N/NC(=O)c3ccc(CN4CCOCC4)cc3)c2C)cc1 | – | – | – | – | – | · | ·
O=C(C1CCN(S(=O)(=O)N2CCOCC2)CC1)N1CCN(c2ccc(F)cc2)CC1 | – | – | – | – | – | · | ·
CS(=O)(=O)NN1C(=O)c2ccccc2NC1c1cccc(O)c1 (stereo unspecified) | – | – | – | – | 41 | 112 | 81
CCCCNS(=O)(=O)CC1NCc2ccccc21 (stereo unspecified) | · | · | · | – | · | · | ·
Cc1ccccc1C(=O)N1CCN(c2ccc(N3CCOCC3)nn2)CC1 | – | – | – | – | 37 | 56 | 43
COc1ccc(-c2cc(C(=O)NCCCN3CCOCC3)c3ccccc3n2)cc1OC | – | – | – | – | – | · | ·
O=C(NCC1CCN(C(=O)C(=O)c2cccs2)CC1)c1ccncc1 | · | · | · | – | · | · | ·
CCOC(=O)C1CCN(C(=O)Cn2cc(C(=O)c3ccco3)c3ccccc32)CC1 | – | – | – | – | – | · | ·
CN(c1ccccc1)S(=O)(=O)c1cccc(NC(=O)CN2C(=O)NC3(CCCCC3)C2=O)c1 | – | · | – | – | 38 | 88 | 52
Cc1ccc(C(=O)C=Cc2ccc3c(c2)OCO3)c(C)c1 | · | · | – | – | – | · | ·
COc1cccc(COc2ccc3c(C)c(Cc4ccccc4)c(=O)oc3c2)c1 | – | – | – | – | – | · | ·
Cc1ccccc1/C=N/N=C1/NC(=O)CCS1 | – | · | 32 | – | 29 | 128 | 90
CC1=NNC(=O)C1Br (stereo unspecified) | · | · | – | – | – | · | ·
O=C(C1CCN(c2ccc(N3CCOCC3)nn2)CC1)N1CCN(c2ccc(F)cc2)CC1 | – | – | – | · | 34 | 39 | 32
CCN1CCN(C(=O)c2cc3c(-c4ccc(Cl)cc4)nn(C)c3s2)CC1 | – | · | – | – | – | · | ·
CC(=O)c1ccc2c(c1)c(C#N)c1ccccc1[n+]2[O-] | · | – | – | – | 93.6 | – | –
Cc1c(Cc2ccccc2)c(=O)oc2cc(OCc3nn[nH]n3)ccc12 | – | – | – | – | 83 | – | –
SMILES | Mtb betalactam | RecA intein inh | GDH-TPI counter-1 | CCHFV vOTU inh | Mtb FBA inh | Mtb FBA confirm | GDH-TPI counter-2
OC1CNc2c(ccc3ccccc23)C1 (stereo unspecified) | · | · | – | – | 101.2 | 175.1 | 153.6
CCCN1CCN(CCCNC(=O)c2cc3c(=O)[nH]c4ccccc4c3s2)CC1 | – | – | – | – | 47 | 91 | 76
O=C(NCc1ccncc1)/C(=C\c1ccc(F)cc1)NC(=O)c1ccccc1 | – | – | – | – | 45 | 185 | 151
Cc1cc(OCC(=O)NC2CC2)c2c(C)c(C)c(=O)oc2c1 | – | – | – | – | 76 | 53 | 45
CCCC(=O)Nc1ccc2c(c1)C(=O)NC2=O | – | – | – | – | 33 | 115 | 88
COc1ccc(-c2noc(-c3ccccc3C(=O)N3CCOCC3)n2)cc1 | – | – | – | – | – | · | ·
COc1ccc(S[C@]2(C(=O)N(C)C)CC(=O)N(c3ccsc3)[C@@H]2c2ccc(OC)cc2)cc1 | · | · | · | – | · | · | ·
O=C(CNC(=O)c1cccc(Br)c1)N/N=C/c1ccc2c(c1)OCO2 | – | – | – | – | 32.8 | 141.1 | 105.7
Cc1ccc(-n2nc3c(c2NC(=O)/C=C\c2ccc4c(c2)OCO4)CSC3)c(C)c1 | – | – | – | – | – | · | ·
COc1ccc(CN2C(=O)C(Cc3ccccc3)Nc3ncnc(N4CCOCC4)c32)cc1 (stereo unspecified) | – | – | – | – | – | · | ·
CCOc1cc2c(C#N)c(N3CCCC3)nc(N)c2c(N)n1 | – | – | – | – | – | · | ·
COc1ccccc1Cn1c(/C=C/c2ccccc2)nc2ccccc21 | – | – | – | – | 65 | 98 | 77
Nc1nccnc1C(=O)OCC(=O)NCCc1ccc(Cl)cc1 | – | · | – | – | 102.5 | – | –
Cc1cccc(N2CCc3c2nc2ccc(Br)cc2c3N)c1 | – | – | – | – | – | · | ·
O=C(c1cccc(F)c1F)N(Cc1ccccn1)CC1CCCO1 (stereo unspecified) | · | · | · | – | · | · | ·
COc1ccc2cc(C(=O)C3CCCN(C(=O)/C=C/c4ccccn4)C3)ccc2c1 (stereo unspecified) | – | – | – | – | 56.6 | 54.7 | 48.1
CCN(CC)c1ccc(-c2nn3c(-c4ccccc4Cl)nnc3s2)cc1 | · | · | · | – | · | · | ·
CCCCCCCCN1C(=O)[C@@H](CC(=O)NCc2cccc(C(F)(F)F)c2)C[C@@]2(C(=O)OC)C1=C[C@H](C(C)(C)C)O[C@@H]2C | · | · | · | – | · | · | ·
C=Cc1ccc(C(=O)N(Cc2ccc(F)cc2)C(C(=O)N(C)C2CCCC2)c2ccc(OC)c(OC)c2)cc1 (stereo unspecified) | · | · | · | – | · | · | ·
Cc1cc(C)c(C)c(S(=O)(=O)Nc2ccccc2C(=O)O)c1C | – | – | – | – | 27 | – | 11
CC(=O)Oc1ccc(/C=N\NC(=O)c2cc3c(ccc4ccccc43)o2)cc1 | – | – | – | – | – | · | ·
COc1ccc(-c2nnc(-c3cccs3)o2)cc1OC | – | – | – | – | 55.0 | 63.1 | 53.2
COc1ccc(S(=O)(=O)Cc2ccc(C(=O)NCCCN3CCc4ccccc4C3)o2)cc1 | – | – | – | – | – | · | ·
Cc1cccc(C)c1NC(=O)CN1C(=O)S/C(=C\c2cccn2-c2cccc(C(=O)O)c2)C1=O | – | – | – | – | – | · | ·
Clc1ccc([C@H]2OC[C@@]3(CNCCN4CCOCC4)CS[C@H](c4ccc(Cl)cc4)N23)cc1 | · | · | · | – | · | · | ·
CCOC(=O)/C(C#N)=C1/SC(CC)C(=O)N1c1ccc(Br)cc1 (stereo unspecified) | – | – | – | – | – | · | ·
